Measured values: the supplement of paper PMC9794691

test system: PC9; test: area under confluence curve of compound monotherapy; compare to DMSO control AUC of the same experiment (AUC (confluence x time, arbitrary)); conditions: 5 nM; DMSO control AUC in same experiment: 29563
Protocol: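 compare to DMSO control AUC of the same experiment; Monotherapy arm of the osimertinib DTP screen: EGFR-mutant NSCLC cells were treated with the test compound alone at a fixed dose (highest dose with <50% inhibition of parental cells, or 1 uM), then switched to drug-free medium at the DTP stage. IncuCyte confluence was tracked and AUC computed in Prism. AUC scale depends on experiment duration, so each row carries the same-experiment DMSO control AUC (monotherapy activity = DMSO AUC minus monotherapy AUC). The monotherapy value is shared between screen formats.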

Question: How did the “area under confluence curve” value turn out when NC(=O)Nc1cc(-c2cccc(F)c2)sc1C(=O)N[C@H]1CCCNC1 was run?
Answer: Its value is 26800.

same assay, conditions: 10 nM; DMSO control AUC in same experiment: 18385

Question: Which “area under confluence curve” value does the source give for Cc1nc(-c2nc(-c3ccc(OC(F)(F)F)cc3)no2)nn1Cc1cccc(N2CCC(S(C)(=O)=O)CC2)c1 here?
Answer: Its value is 18100.

same assay, conditions: 10 nM; DMSO control AUC in same experiment: 19076

Question: How did the “area under confluence curve” value turn out when Cc1nc(-c2nc(-c3ccc(OC(F)(F)F)cc3)no2)nn1Cc1cccc(N2CCC(S(C)(=O)=O)CC2)c1 was run?
Answer: Its value is 18900.

same assay, conditions: 10 nM; DMSO control AUC in same experiment: 21341

Question: How did the “area under confluence curve” value turn out when Cn1cc(CNCC2CCN(c3ncc(C(=O)NO)cn3)CC2)c2ccccc21 [Quisinostat] was run?
Answer: Its value is 17400.

Question: Which “area under confluence curve” value does the source give for CC(=O)Nc1cccc(-n2c(=O)n(C3CC3)c(=O)c3c(Nc4ccc(I)cc4F)n(C)c(=O)c(C)c32)c1 [Trametinib] here?
Answer: Its value is 20400.

same assay, conditions: 10 nM; DMSO control AUC in same experiment: 27958

Question: Which “area under confluence curve” value does the source give for Cn1cc(CNCC2CCN(c3ncc(C(=O)NO)cn3)CC2)c2ccccc21 [Quisinostat] here?
Answer: Its value is 20800.

same assay, conditions: 10 nM; DMSO control AUC in same experiment: 30002

Question: How did the “area under confluence curve” value turn out when Cn1cc(CNCC2CCN(c3ncc(C(=O)NO)cn3)CC2)c2ccccc21 [Quisinostat] was run?
Answer: The value was 29800.

same assay, conditions: 10 nM; DMSO control AUC in same experiment: 49189

Question: Which “area under confluence curve” value does the source give for CC(=O)Nc1cccc(-n2c(=O)n(C3CC3)c(=O)c3c(Nc4ccc(I)cc4F)n(C)c(=O)c(C)c32)c1 [Trametinib] here?
Answer: Its value is 49600.

same assay, conditions: 30 nM; DMSO control AUC in same experiment: 27958

Question: Cc1nc(Nc2ncc(C(=O)Nc3c(C)cccc3Cl)s2)cc(N2CCN(CCO)CC2)n1 [Dasatinib] was tested. Which “area under confluence curve” value did it give?
Answer: The value was 22500.

same assay, conditions: 30 nM; DMSO control AUC in same experiment: 28243

Question: With Cc1nc(Nc2ncc(C(=O)Nc3c(C)cccc3Cl)s2)cc(N2CCN(CCO)CC2)n1 [Dasatinib] as the compound, how does the “area under confluence curve” value read?
Answer: Its value is 18100.

same assay, conditions: 100 nM; DMSO control AUC in same experiment: 20347

Question: Which “area under confluence curve” value does the source give for Cc1nc(Nc2n[nH]c3c2CN(C(=O)N[C@H](CN(C)C)c2ccccc2)C3(C)C)c2sccc2n1 here?
Answer: The value was 22800.

same assay, conditions: 100 nM; DMSO control AUC in same experiment: 21341

Question: Which “area under confluence curve” value does the source give for C[C@@]1(C(=O)Nc2ccc(F)nc2)CCCN1c1nc(Nc2cc(C3CC3)n[nH]2)c2cccn2n1 here?
Answer: The value was 20100.

same assay, conditions: 100 nM; DMSO control AUC in same experiment: 22064

Question: Which “area under confluence curve” value does the source give for C=CCn1c(=O)c2cnc(Nc3ccc(N4CCN(C)CC4)cc3)nc2n1-c1cccc(C(C)(C)O)n1 here?
Answer: The value was 21300.

same assay, conditions: 100 nM; DMSO control AUC in same experiment: 28684

Question: How did the “area under confluence curve” value turn out when CCN1CCN(Cc2ccc(Nc3ncc(F)c(-c4cc(F)c5nc(C)n(C(C)C)c5c4)n3)nc2)CC1 [Abemaciclib] was run?
Answer: The value was 28400.

same assay, conditions: 100 nM; DMSO control AUC in same experiment: 30578

Question: How did the “area under confluence curve” value turn out when CCN1CCN(Cc2ccc(Nc3ncc(F)c(-c4cc(F)c5nc(C)n(C(C)C)c5c4)n3)nc2)CC1 [Abemaciclib] was run?
Answer: The value was 29700.

same assay, conditions: 100 nM; DMSO control AUC in same experiment: 30580

Question: C[C@@]1(C(=O)Nc2ccc(F)nc2)CCCN1c1nc(Nc2cc(C3CC3)n[nH]2)c2cccn2n1 was tested. Which “area under confluence curve” value did it give?
Answer: Its value is 30100.

same assay, conditions: 100 nM; DMSO control AUC in same experiment: 30604

Question: For C=CCn1c(=O)c2cnc(Nc3ccc(N4CCN(C)CC4)cc3)nc2n1-c1cccc(C(C)(C)O)n1, which “area under confluence curve” value is on record?
Answer: Its value is 30700.

same assay, conditions: 100 nM; DMSO control AUC in same experiment: 49143

Question: With C[C@@]1(C(=O)Nc2ccc(F)nc2)CCCN1c1nc(Nc2cc(C3CC3)n[nH]2)c2cccn2n1 as the compound, how does the “area under confluence curve” value read?
Answer: The value was 48900.

same assay, conditions: 100 nM; DMSO control AUC in same experiment: 88996

Question: For CCN1CCN(Cc2ccc(Nc3ncc(F)c(-c4cc(F)c5nc(C)n(C(C)C)c5c4)n3)nc2)CC1 [Abemaciclib], which “area under confluence curve” value is on record?
Answer: The value was 88400.

same assay, conditions: 300 nM; DMSO control AUC in same experiment: 19076

Question: How did the “area under confluence curve” value turn out when COc1nnc2ccc(N3CCC(c4ccc(OCCN5CCN(C)C(=O)[C@H]5C)cc4)CC3)nn12 was run?
Answer: The value was 19200.

same assay, conditions: 300 nM; DMSO control AUC in same experiment: 21594

Question: How did the “area under confluence curve” value turn out when COc1nnc2ccc(N3CCC(c4ccc(OCCN5CCN(C)C(=O)[C@H]5C)cc4)CC3)nn12 was run?
Answer: The value was 20500.

same assay, conditions: 300 nM; DMSO control AUC in same experiment: 31840

Question: Which “area under confluence curve” value does the source give for COc1nnc2ccc(N3CCC(c4ccc(OCCN5CCN(C)C(=O)[C@H]5C)cc4)CC3)nn12 here?
Answer: The value was 31700.

same assay, conditions: 300 nM; DMSO control AUC in same experiment: 44384

Question: Which “area under confluence curve” value does the source give for COc1nnc2ccc(N3CCC(c4ccc(OCCN5CCN(C)C(=O)[C@H]5C)cc4)CC3)nn12 here?
Answer: The value was 39700.

same assay, conditions: 1000 nM; DMSO control AUC in same experiment: 18733

Question: With O=C(N[C@@H](C1CC1)C(F)(F)F)c1cc(-c2cnn3cc(-c4ccc(F)cc4)cnc23)cs1 as the compound, how does the “area under confluence curve” value read?
Answer: The value was 18000.

same assay, conditions: 1000 nM; DMSO control AUC in same experiment: 20567

Question: Cc1cccc(-c2[nH]c(C(C)(C)C)nc2-c2ccc3nccnc3c2)n1 was tested. Which “area under confluence curve” value did it give?
Answer: The value was 20400.

same assay, conditions: 1000 nM; DMSO control AUC in same experiment: 21594

Question: With COc1nn(C)cc1Nc1nccc(-c2c[nH]c3c(NC(=O)[C@@H](C)N4CCN(C)CC4)cccc23)n1 as the compound, how does the “area under confluence curve” value read?
Answer: The value was 20800.

same assay, conditions: 1000 nM; DMSO control AUC in same experiment: 22064

Question: How did the “area under confluence curve” value turn out when C[C@@H](Oc1cc(-c2cnn(C3CCNCC3)c2)cnc1N)c1c(Cl)ccc(F)c1Cl [Crizotinib] was run?
Answer: Its value is 21100.

Question: How did the “area under confluence curve” value turn out when Cc1cccc(-c2[nH]c(C(C)(C)C)nc2-c2ccc3nccnc3c2)n1 was run?
Answer: Its value is 21700.

Question: C[C@@H]1COCCN1c1cc(C2([S@](C)(=N)=O)CC2)nc(-c2cc[nH]c3nccc2-3)n1 was tested. Which “area under confluence curve” value did it give?
Answer: Its value is 21700.

same assay, conditions: 1000 nM; DMSO control AUC in same experiment: 28684

Question: For CCn1nc(C2CCN(C(=O)CCO)CC2)nc1-c1cnc(N)c(-c2nnc(C(C)(C)C)o2)n1, which “area under confluence curve” value is on record?
Answer: Its value is 28000.

same assay, conditions: 1000 nM; DMSO control AUC in same experiment: 29345

Question: With Cc1cc(Nc2ncnc3ccc(NC4=NC(C)(C)CO4)cc23)ccc1Oc1ccn2ncnc2c1 [Tucatinib] as the compound, how does the “area under confluence curve” value read?
Answer: Its value is 29400.

Question: With CS(=O)(=O)CCNCc1ccc(-c2ccc3ncnc(Nc4ccc(OCc5cccc(F)c5)c(Cl)c4)c3c2)o1 [Lapatinib] as the compound, how does the “area under confluence curve” value read?
Answer: Its value is 20900.

same assay, conditions: 1000 nM; DMSO control AUC in same experiment: 30002

Question: For Cc1cc(Nc2ncnc3ccc(NC4=NC(C)(C)CO4)cc23)ccc1Oc1ccn2ncnc2c1 [Tucatinib], which “area under confluence curve” value is on record?
Answer: The value was 30200.

same assay, conditions: 1000 nM; DMSO control AUC in same experiment: 30326

Question: How did the “area under confluence curve” value turn out when CCN(c1cc(-c2ccc(CN3CCOCC3)cc2)cc(C(=O)NCc2c(C)cc(C)[nH]c2=O)c1C)C1CCOCC1 [Tazemetostat] was run?
Answer: The value was 29400.

same assay, conditions: 1000 nM; DMSO control AUC in same experiment: 30604

Question: For Cc1cc2ncnn2cc1Nc1ncc2c(n1)n(C1CCOCC1)c(=O)n2C, which “area under confluence curve” value is on record?
Answer: The value was 30500.

Question: How did the “area under confluence curve” value turn out when C[C@@H]1COCCN1c1cc(C2([S@](C)(=N)=O)CC2)nc(-c2cc[nH]c3nccc2-3)n1 was run?
Answer: Its value is 30800.

same assay, conditions: 1000 nM; DMSO control AUC in same experiment: 31239

Question: How did the “area under confluence curve” value turn out when O=C(CCCCCCC(=O)Nc1ccccc1)NO [Vorinostat] was run?
Answer: The value was 29400.

same assay, conditions: 1000 nM; DMSO control AUC in same experiment: 43316

Question: For CCn1nc(C2CCN(C(=O)CCO)CC2)nc1-c1cnc(N)c(-c2nnc(C(C)(C)C)o2)n1, which “area under confluence curve” value is on record?
Answer: The value was 43000.

same assay, conditions: 1000 nM; DMSO control AUC in same experiment: 48219

Question: Which “area under confluence curve” value does the source give for O=C(CCCCCCC(=O)Nc1ccccc1)NO [Vorinostat] here?
Answer: Its value is 47800.

same assay, conditions: 1000 nM; DMSO control AUC in same experiment: 72888

Question: With CCn1cc(-c2cccc(C(F)(F)F)c2)c2sc(C(=N)NC3CCS(=O)(=O)CC3)cc2c1=O as the compound, how does the “area under confluence curve” value read?
Answer: The value was 73000.
